Format in all cases: functional
Assay [1] relates to Plasmodium falciparum. In words: GSK_TCMDC: Inhibition of Plasmodium falciparum 3D7 in whole red blood cells, using parasite LDH activity as an index of growth. Test compounds present at 2uM.
The subject of assay [2] is Plasmodium falciparum. In words: GSK_TCMDC: Inhibition of Plasmodium falciparum Dd2 in whole red blood cells, using parasite LDH activity as an index of growth. Test compounds present at 2uM.
Another assay concerns HepG2. In words: GSK_TCMDC: Percent inhibition of human HepG2 cell line. Test compounds present at 10uM.

Regarding `CN1CCN(CCCN(Cc2ccc(-c3ccc(CNCCc4ccccc4)cc3)cc2)C(=O)c2cccs2)CC1.O=C(O)C(F)(F)F`, the results for the Inhibition with Plasmodium falciparum [1], in the assay on Plasmodium falciparum [2] and with HepG2 were 98%, 78% and 32%, respectively.
The corresponding values for `CC(C)C[C@H](Nc1ccc(C#N)c2ccccc12)C(=O)NC(C)(C)C12CC3CC(CC(C3)C1)C2.O=C(O)C(F)(F)F` are 96%, 30% and 19%.
Regarding `Cn1cncc1C(=O)Nc1cccc(-c2ccc(-c3nc4cc(C(F)(F)F)ccc4[nH]3)cc2)c1`, the Inhibition (in general, the drop in the measured response relative to a control, in per cent) in the assay on Plasmodium falciparum [1] is 97%; in the assay on Plasmodium falciparum [2], 98%; with HepG2, 4%.
As to `COc1ccc2nccc(N/N=C/c3cccc([N+](=O)[O-])c3)c2c1`, the Inhibition was found to be 100% in the assay with Plasmodium falciparum [1], 98% in the assay with Plasmodium falciparum [2] and 4% in the assay with HepG2.
The corresponding values for `CNCCNCc1ccc(-c2ccc(-c3nc4cc(F)ccc4[nH]3)cc2)cc1.O=C(O)C(F)(F)F` are 98%, 97% and 30%.
In the case of `COC(=O)CCCCCOc1cc(Cc2cnc(N)nc2N)cc(OC)c1OC`, the Inhibition was 90% in the assay with Plasmodium falciparum [1], 0% in the assay on Plasmodium falciparum [2] and 0% in the assay with HepG2.
Consider `O=[N+]([O-])c1cccc(Nc2cncc(-c3ccc(CO)cc3)c2)c1`, for which the Inhibition turned out to be 85% in the assay with Plasmodium falciparum [1], 96% in the assay on Plasmodium falciparum [2] and 16% in the assay with HepG2.
As for `CNC(=O)c1cc(F)c(F)cc1Nc1nc(Nc2cccc(CS(C)(=O)=O)c2)ncc1Cl.O=CO`, the Inhibition in the assay on Plasmodium falciparum [1] came to 91%; in the assay with Plasmodium falciparum [2] it was 90%; with HepG2, 52%.
Take `O=C(/C=C/c1ccc(C(F)(F)F)cc1)NCCCCCN1CCCN(C(=O)Nc2ccc(F)c(Cl)c2)CC1`: the Inhibition turned out to be 100% in the assay with Plasmodium falciparum [1], 33% with Plasmodium falciparum [2] and 33% with HepG2.
For the compound `COc1ccc(NC(=O)NC2CCN(CCCOc3ccnc4cc(Cl)ccc34)C2)cc1OC` (stereo not given), the Inhibition in the assay with Plasmodium falciparum [1] turned out to be 90%; in the assay on Plasmodium falciparum [2], 16%; with HepG2, 6%.
As for `CS(=O)(=O)CCNCc1ccc(-c2cc3c(Nc4ccc(OCc5cccc(F)c5)c(Cl)c4)ncnc3s2)[nH]1`, the Inhibition in the assay with Plasmodium falciparum [1] turned out to be 99%; in the assay with Plasmodium falciparum [2], 95%; in the assay with HepG2 it was 5%.
The corresponding values for `Cc1cccc2nc(-c3cccc(-c4ccc(NC(=O)C(=O)c5cccn5C)cc4)c3)[nH]c12` are 100%, 46% and 45%.
The corresponding values for `C[C@@H](Oc1cc(-n2cnc3cc(SCCN4CCN(C)CC4)ccc32)sc1C(N)=O)c1ccccc1Cl` are 90%, 65% and 46%.
The corresponding values for `COc1cccc(C(NC(=O)c2ccccc2)c2ccc3cccnc3c2O)c1` (stereo not given) are 89%, 41% and 52%.
Consider `COc1ccc2ncc(F)c(CCN3CC(O)C(CNCc4ccc5oc(=O)ccc5c4)C3)c2n1.Cl` (stereo not given), for which the Inhibition in the assay with Plasmodium falciparum [1] was determined as 89%; in the assay on Plasmodium falciparum [2] it was 6%; with HepG2 it was 18%.
`COc1ccc(CNC2CCN(C)CC2)cc1-c1ccc(S(=O)(=O)NCCN2CCCC2)s1.O=C(O)C(F)(F)F`: the Inhibition is 90% in the assay with Plasmodium falciparum [1], 1% in the assay on Plasmodium falciparum [2] and 2% with HepG2.
Consider `Brc1cc2c(cc1C=NNc1nc(=Nc3ccccc3)[nH]c(=Nc3ccccc3)[nH]1)OCO2`, for which the Inhibition with Plasmodium falciparum [1] is reported as 100%; in the assay on Plasmodium falciparum [2], 32%; in the assay on HepG2, 0%.
The corresponding values for `Cc1ccc(S(=O)(=O)N(CCCNCc2cccc(O)c2)c2ccccc2)cc1` are 95%, 94% and 6%.
Turning to `Cc1cccc(Nc2nc(C)cc(N3CCCN(CC4CCCCC4)CC3)n2)c1`, the Inhibition is 83% with Plasmodium falciparum [1], 21% in the assay with Plasmodium falciparum [2] and 20% in the assay on HepG2.
The corresponding values for `O=C(Nc1ccncc1)c1cn(-c2ccccc2)nc1-c1cccs1` are 98%, 10% and 7%.
For the compound `NCc1ccc(CNCc2cccc(-c3cccc(-c4nc5ccccc5[nH]4)c3)c2)cc1.O=C(O)C(F)(F)F`, the Inhibition is 100% with Plasmodium falciparum [1], 11% in the assay on Plasmodium falciparum [2] and 7% with HepG2.
The corresponding values for `CNc1nc(N/N=C/c2cc([N+](=O)[O-])c(Cl)cc2Cl)nc(Nc2cccc(C(F)(F)F)c2)n1` are 100%, 97% and 13%.
As to `C=C[C@H]1CN(CCCCCCC)CC[C@H]1C[C@@H](Cc1ccnc2ccc(OC)cc12)OC(=O)[C@](OC)(c1ccccc1)C(F)(F)F`, the Inhibition in the assay on Plasmodium falciparum [1] came out at 96%; with Plasmodium falciparum [2], 96%; with HepG2, 12%.
Take `CN1CCN(CCCN(Cc2ccc(-c3cccc(CNC4CCCC4)c3)cc2)C(=O)/C=C/c2ccccc2)CC1.O=C(O)C(F)(F)F`: the values for the Inhibition with Plasmodium falciparum [1], in the assay with Plasmodium falciparum [2] and with HepG2 were 100%, 87% and 36%, respectively.
Take `N#C/N=C(\NCCCCCCCCN/C(=N\C#N)NCCSCc1csc(N=C(N)N)n1)NCCCSc1csc(N=C(N)N)n1`: the Inhibition with Plasmodium falciparum [1] was 91%; with Plasmodium falciparum [2], 24%; in the assay with HepG2, 0%.
The corresponding values for `C[C@@H](C(=O)N1CCOCC1)N1CC[C@H](NS(=O)(=O)c2ccc3ccnc(N)c3c2)C1=O.O=CO` are 84%, 61% and 0%.
For `Cc1cccc2nc(-c3cccc(-c4cccc(NC(=O)NCc5ccccc5)c4)c3)[nH]c12`, the Inhibition in the assay on Plasmodium falciparum [1] is 94%; with Plasmodium falciparum [2], 27%; with HepG2, 12%.
The corresponding values for `COc1cc(C(=O)NC2CCN(Cc3ccccc3)CC2)ccc1-c1nc2c(Cl)cc(C(F)(F)F)cc2[nH]1` are 100%, 56% and 7%.
The corresponding values for `COc1ccc(CNC(=O)c2cc3c(=O)n4ccccc4nc3n(CCc3ccccc3)c2=N)cc1` are 99%, 22% and 26%.
As to `CCC(C)NC(=O)CN1CN(c2ccccc2)C2(CCN(C(=O)c3ccc(C(C)(C)C)cc3)CC2)C1=O` (stereo not given), the Inhibition worked out at 100% with Plasmodium falciparum [1], 100% in the assay with Plasmodium falciparum [2] and 0% with HepG2.

The record behind these values is ChEMBL document CHEMBL1157539, “Thousands of chemical starting points for antimalarial lead identification” (Nature, 2010).
